The compounds below were run against AMP-activated protein kinase, AMPK (Homo sapiens) (UniProt P54646+O43741+P54619+Q9UGJ0+Q9Y478+Q13131+Q9UGI9) (assay: AMP-dependent Kinase enzyme assay. An in vitro enzyme assay that detects ADP turnover that is directly proportional to AMPK activity. This uses naive AMPK that is activated during the assay with MK-8722). Settings: 30 µM.
Format: functional
Set-up: scale not given: direction of the effect not stated beside the values

SMILES	Percent Effect [%]
CC(=O)N1CCN(CCNC(=O)NC(C)Cn2ccnc2)CC1 (stereo not given)	-2.62
CCN(C(=O)CS(=O)(=O)c1cc(OC)c(OC)cc1C)C1CC1	19.2
CCN(CC)C(CNC(=O)c1cccnc1-n1cncn1)c1ccsc1 (stereo not given)	5
CCC1(CC)CC(=O)N(CC(O)c2cccc(Br)c2)C1=O (stereo not given)	17.2
CCCc1nc(C(=O)NC(COC)c2ccnn2C)cs1 (stereo not given)	-0.17
COc1ccccc1CCN(C)C(C)c1nc(-c2cccnc2)no1 (stereo not given)	1.66
COc1ccc(Cl)cc1CN(C)C(=O)CN1C(=O)OC[C@@H]1C(C)C	1.71
Cc1ncc(CC(=O)N2CCCCC2CCN2CCCC2)c(=O)[nH]1 (stereo not given)	0.508
CN(Cc1nncn1C)C(=O)c1cc(COc2ccccc2)[nH]n1	-7.68
CN(Cc1ccccc1)S(=O)(=O)N1C[C@@H](C(=O)O)[C@H](C2CC2)C1	3.92
CCn1cc(NC(=O)c2cccc(CN3C[C@@H](C)O[C@@H](C)C3)c2)nn1	1.85
CCc1nc(CCNc2ncccn2)sc1C	-7.35
CCOCCNC(=O)CCC1CCCO1 (stereo not given)	2.99
COCc1ccccc1NC(=O)c1ccoc1	-4.58
Cc1noc(C2CCN(Cn3cc(Cl)cn3)CC2)n1	2.75
CC(C)c1cc(C2CCN(C(=O)Cn3cnc4ccccc43)CC2)[nH]n1	10.5
Cc1cc(CN2CCC(C3CCN(CCc4ccccc4)CC3)C2)[nH]n1 (stereo not given)	-4.05
COc1ccc(NC(=O)N2CCC(CSC)C2)cc1C (stereo not given)	-6.6
Cc1cc(C(=O)NCCN2CCCCC2)nn1C(C)(C)C	24.9
CN(Cc1nnnn1C1CC1)CC1COc2ccccc2O1 (stereo not given)	4.32

SMILES	Percent Effect [%]
Cc1n[nH]c(C)c1NC(=O)NCc1cc[nH]n1	-7.26
COc1ccc(OCCNC(=O)CN(C)Cc2nnc(C)n2C)cc1	7.86
CCc1nc(C)c(CN2CCOC(CCCC(C)C)C2)[nH]1 (stereo not given)	-6.7
Cn1cc(N2CCN(c3ccc(C#N)cc3Br)CC2=O)cn1	-4.14
O=C1CCCCCN1Cc1nc(C2(c3ccc(F)cc3)CCOC2)no1 (stereo not given)	8.29
Cc1nccn1CCCN1CCCC(c2nccn2C)C1 (stereo not given)	-14.7
Cc1nn(C)c2ncnc(NCc3nncn3C3CCCCC3)c12	10.1
COc1cc2c(cc1CNCc1cccnc1OC)OC(C)C2 (stereo not given)	0.485
CCCc1ccc(CN2CCC3(CC2)CNC(=O)C3)o1	18.2
Cc1cc(CN2CCC(C3CCN(Cc4cccnc4)CC3)C2)[nH]n1 (stereo not given)	-8.19
FC(F)(F)c1cc(C2CCCN(Cc3ccncc3)C2)n[nH]1 (stereo not given)	3.39
COCCC(=O)Nc1nc2c(OC)cc(F)cc2s1	-1.47
NC(=O)CCn1ccc(NCc2cc(F)ccc2Br)n1	-0.0146
CC(=O)Nc1ccc(Oc2cc(C)nc(C3CCNCC3)c2)cc1	0.11
COc1ccsc1C(=O)NC1CCN(c2ccc(C#N)cc2)CC1	13.5
Cc1cc(C(=O)N2CCNC(=O)C2)c(C)n1Cc1ccccn1	-10.9
CC(C)NC(=O)CNC(=O)c1csc(Cc2ccccc2F)n1	4.46
CC(C)n1ccnc1CNC(=O)c1cccc(CCC(C)(C)O)c1	6.45
CCCS(=O)(=O)NCc1nc(C)cc(N2CCCC2)n1	4.77
Cc1cc(C(F)(F)F)nc(CNC(=O)CCn2cccn2)n1	12.2
